Screens from PubChem.
PLK1 PBD inh: inhibitors of human PLK1 polo-box domain binding | Potency, µM, hits mostly inhibitors | AID 720504 | hit rate 2.8% among 360,000 | P53350 | Plk1 PBD binding of FITC phosphopeptide, fluorescence polarization; also: series mostly up to about 57 µM; nearly all actives have a fitted effect of over 65% in size
Target sequence (P53350 whole entry, looked up, the tested form may be a part): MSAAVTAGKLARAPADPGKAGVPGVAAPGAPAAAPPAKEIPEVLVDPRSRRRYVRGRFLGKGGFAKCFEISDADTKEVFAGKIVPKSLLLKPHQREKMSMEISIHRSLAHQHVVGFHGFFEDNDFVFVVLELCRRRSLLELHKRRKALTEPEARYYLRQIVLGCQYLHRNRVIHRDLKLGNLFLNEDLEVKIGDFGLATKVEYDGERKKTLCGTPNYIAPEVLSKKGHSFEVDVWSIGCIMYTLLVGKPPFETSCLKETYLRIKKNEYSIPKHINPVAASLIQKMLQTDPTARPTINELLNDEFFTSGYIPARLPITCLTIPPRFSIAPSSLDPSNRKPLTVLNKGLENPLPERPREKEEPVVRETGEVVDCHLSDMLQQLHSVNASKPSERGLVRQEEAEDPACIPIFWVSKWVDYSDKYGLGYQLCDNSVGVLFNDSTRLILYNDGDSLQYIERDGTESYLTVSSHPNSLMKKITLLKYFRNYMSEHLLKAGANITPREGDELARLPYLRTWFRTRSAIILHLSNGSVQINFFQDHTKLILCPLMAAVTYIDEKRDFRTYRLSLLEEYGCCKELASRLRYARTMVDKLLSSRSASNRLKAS
Mito fusion yeast: inhibitors of mitochondrial division or activators of mitochondrial fusion; hit rate 0.23% among 320,000; S. cerevisiae fusion-defective mutant growth rescue, CellTiterGlo 48 h; Potency, µM (top dose mostly 46.1 µM), usual class: activators; also: nearly all actives have a fitted effect of over 45% in size
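S. cerevisiae fusion-defective temperature-sensitive mutants (e.g. fzo1-1, mgm1-5) grown 48 h at 37C in YPEG (ethanol/glycerol non-fermentable) medium with 23 nl compound per well; growth rescue read as CellTiterGlo luminescence.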
VDR inh: blocks the human vitamin D receptor; P11473; VDR-SRC2-3 peptide fluorescence polarization, 2 h; Potency, µM, actives largely listed as inhibitors; hit rate 0.93% among 400,000; AID 504847
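Signal is fluorescence polarization, reporting how far test compounds block the interaction of VDR with the SRC2-3 coregulator peptide after a 2 h room-temperature incubation.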
GLS inhibitor: inhibitors of human glutaminase (GLS). O94925. GLS enzymatic activity, qHTS titration. Potency, µM (titrated, usually from 45.5 µM), hits mostly inhibitors. hit rate 0.21% among 410,000. AID 624170
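Glutamate formation by hKGA was monitored fluorometrically using coupled glutamate oxidase, HRP and Amplex Red. Substrate was added as 1 mM L-glutamine solution; incubation was 30 min at RT after an initial read.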
PKM2 act: increases activity of human pyruvate kinase M2; hit rate 0.34% among 260,000; Potency, µM (top dose mostly 57.5 µM), hits mostly activators; P14618; purified PKM2, Kinase-Glo ATP luminescence, activation; response scale: 0% is enzyme alone, no compound; also: nearly all actives have a fitted effect of over 55% in size
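Purified hPK-M2 (>95%) run at intermediate activity with 0.1 mM ADP and 0.5 mM PEP in 50 mM imidazole pH 7.2, KCl, MgCl2; 1 h room temperature. ATP formed read by Kinase-Glo luminescence; normalized to uninhibited and no-enzyme controls.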
GCN5L2 inh: inhibitors of human GCN5L2 histone acetyltransferase; AID 504327; GCN5L2 HAT assay, ThioGlo1 CoA-SH fluorescence; Q92830; hit rate 0.21% among 390,000; Potency, µM (top dose mostly 58.9 µM), most hits filed as inhibitors
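Fluorescence readout, Ex340nm/Em540nm: ThioGlo1 (50uM final) reacts with free CoA thiol released as 20nM GCN5L2 acetylates H3(1-25) peptide (75uM) using acetyl-CoA (70uM). Compound and enzyme sat 15 min beforehand; 20 min room-temperature reaction.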
Each line names hits and unclear results; the compound was inactive in the other large screens. Compounds with a hit are over-represented: about 3.4% of the library has one in this group of screens. Calls follow the shape of the dose curve; as a rule, active = well fitted curve in the direction sought with a large enough effect; inconclusive = small, poorly fitted or top-dose-only effect, or another doubt; inactive = no such curve, though single readings can be large; an effect the other way counts as inactive or inconclusive.

CCOc1ccc2nc3cc(N=Nc4ccc(N)nc4N)ccc3c(N)c2c1	PLK1 PBD inh inconclusive (no result: Mito fusion yeast, PKM2 act, GCN5L2 inh)
C=CCNC(=S)Nc1ccc2cn[nH]c2c1	none
O=C(CNC(=S)N(CCCN1CCOCC1)Cc1cccs1)NCCN1CCOCC1	none
COc1ccc(C)cc1NC(=O)c1cn(C)c(=O)c2cc(OC)c(OC)cc12	none (no result: PLK1 PBD inh, Mito fusion yeast, PKM2 act)
COc1ccc(CCNC(=O)CCCn2c(=O)c3ccccc3n(Cc3c(C)cc(C)cc3C)c2=O)cc1OC	none (no result: PLK1 PBD inh, Mito fusion yeast, PKM2 act)
Cc1ccc(Sc2c(C)nn(-c3ccccc3)c2OC(=O)CC(C)C)cc1	VDR inh 79µM (no result: PLK1 PBD inh, Mito fusion yeast, PKM2 act)
Cc1ccc(C)c(OCC(O)CN2C(C)CCCC2C)c1 (stereo unspecified)	PLK1 PBD inh 12µM
O=C1NC(=O)/C(=C/c2ccc3c(c2)OC(F)(F)O3)S1	Mito fusion yeast 3.7µM, VDR inh inconclusive (no result: PLK1 PBD inh, GLS inhibitor, PKM2 act)
COc1ccc(C(=O)N/N=C/c2cc3ccccc3[nH]c2=S)cc1	PLK1 PBD inh 15µM
CN(C)S(=O)(=O)c1ccc(=S)[nH]c1	PLK1 PBD inh 24µM
O=C1CSc2cc(Cl)ccc2N1	PLK1 PBD inh 11µM, VDR inh inconclusive (no result: Mito fusion yeast, PKM2 act, GCN5L2 inh)
Cc1ccc(-c2cc(C(=O)N3CC(C)OC(C)C3)c3ccccc3n2)o1 (stereo unspecified)	GCN5L2 inh 22µM (no result: PKM2 act)
COc1ccc(/C=C\c2nc(O)c([N+](=O)[O-])c(=O)[nH]2)cc1O	none (no result: PKM2 act)
CCS(=O)(=O)N1CCN(S(=O)(=O)c2ccc3ccccc3c2)CC1	PKM2 act inconclusive
C[C@H](CO)N1C[C@H](C)[C@@H](CN(C)Cc2ccc(C(=O)O)cc2)Oc2c(NC(=O)Cc3ccccc3)cccc2C1=O	none (no result: Mito fusion yeast, PKM2 act)
O=C1NN(c2ccccc2)C(=O)/C1=C/c1ccc(Sc2cccc3ccccc23)o1	PLK1 PBD inh 11.9µM, VDR inh inconclusive
COC(=O)[C@@]1(Cc2ccc(OC)cc2)[C@H]2c3cc(C(=O)N(C)C)n(Cc4ccc(OC)c(OC)c4)c3C[C@H]2CN1C(=O)c1ccccc1	none (no result: PLK1 PBD inh, Mito fusion yeast, VDR inh, GLS inhibitor, GCN5L2 inh)
CC(=O)Nc1cccc(C(=O)OCC(=O)NC(C)c2ccc(F)cc2)c1 (stereo unspecified)	none
Cc1ccccc1-n1nnnc1SC1CCOC1=O (stereo unspecified)	none
COc1ccc(CN(C)S(=O)(=O)c2c(C)noc2C)cc1OC	none (no result: PKM2 act)
FC(F)(F)c1cc(NC(=S)Nc2ccc3cc4ccccc4cc3c2)cc(C(F)(F)F)c1	VDR inh 22µM (no result: PLK1 PBD inh, Mito fusion yeast, GLS inhibitor, PKM2 act, GCN5L2 inh)
CCOc1cccc(C(=O)c2ccc(O)c(O)c2O)c1	VDR inh inconclusive (no result: PLK1 PBD inh, Mito fusion yeast, GLS inhibitor, PKM2 act)
COCCCNC(=O)C(C)N1c2cccc3cccc(c23)S1(=O)=O (stereo unspecified)	PLK1 PBD inh 11µM, VDR inh 71µM, GLS inhibitor inconclusive
Cc1ccc(-c2nn(-c3cccc(F)c3)cc2CN2CCN(c3ccccn3)CC2)o1	PKM2 act 15.8µM
CC(C)(C)NC(=O)NC(=O)CN1CCCCC1	none
Cc1ccc(NC(=S)NNC(=S)Nc2cccc(C(F)(F)F)c2)cc1	PLK1 PBD inh 19µM, VDR inh 28µM, GCN5L2 inh inconclusive
COC(=O)[C@@H](Cc1ccccc1)NC(=O)Cn1cnc2c(SC)nc(N)nc21	none (no result: Mito fusion yeast, PKM2 act)
CC(CN1CCCCC1)NC(=O)c1cccs1 (stereo unspecified)	none
COC(=O)c1ccc(COC(=O)c2ccc(SC)cc2OC)cc1	PLK1 PBD inh 27µM, VDR inh inconclusive
COc1ccc(N2CCN(S(=O)(=O)CCNC(=O)C3CCCCC3)CC2)cc1	none
Cc1nc(Nc2cc(F)ccc2C)c2nnn(Cc3ccccc3)c2n1	PLK1 PBD inh 24µM, VDR inh inconclusive, GCN5L2 inh inconclusive
O=C(c1ccc(NC2=NC3CS(=O)(=O)CC3S2)cc1)N1CCN(c2ccccc2)CC1 (stereo unspecified)	GCN5L2 inh inconclusive
Cc1cc(O)c(C=O)c2c1C(=O)Oc1c(COC(=O)/C=C/C(=O)O)c(O)c(C(=O)O)c(C)c1O2	VDR inh 6.3µM, GCN5L2 inh 20µM (no result: PLK1 PBD inh, Mito fusion yeast, GLS inhibitor, PKM2 act)
S=c1[nH]c2ccc(Cl)cc2[nH]1	PLK1 PBD inh 10.6µM, VDR inh inconclusive
NC(=O)c1csc(C2OC(CO)C(O)C2O)n1 (stereo unspecified)	none (no result: Mito fusion yeast, VDR inh, PKM2 act, GCN5L2 inh)
